KDM4E inh: qHTS Assay for Inhibitors of Human Jumonji Domain Containing 2E (JMJD2E). Lysine-specific demethylase 4E (Homo sapiens), B2RXH2. JMJD2E catalytic domain, FDH-coupled NADH fluorescence (FDH is formaldehyde dehydrogenase). Potency, µM (series often up to 57.1 µM), without a hit: at the highest dose activity change, negative = inhibition, usual class: inhibitors. hit rate 1.6% among 230,000. AID 2147, 2009; active means well fitted inhibition curve with a large enough effect, not every such curve was filed as active; inconclusive means small, poorly fitted or top-dose-only effect, or another doubt; inactive means no such curve, though single readings can be large or run the other way;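 further: potency means the concentration at half of the fitted maximal effect; 0% = wells with enzyme and -100% = buffer wells without enzyme; nearly all actives have a fitted effect of over 50% in size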
Target sequence (B2RXH2 1-337 limits assumed): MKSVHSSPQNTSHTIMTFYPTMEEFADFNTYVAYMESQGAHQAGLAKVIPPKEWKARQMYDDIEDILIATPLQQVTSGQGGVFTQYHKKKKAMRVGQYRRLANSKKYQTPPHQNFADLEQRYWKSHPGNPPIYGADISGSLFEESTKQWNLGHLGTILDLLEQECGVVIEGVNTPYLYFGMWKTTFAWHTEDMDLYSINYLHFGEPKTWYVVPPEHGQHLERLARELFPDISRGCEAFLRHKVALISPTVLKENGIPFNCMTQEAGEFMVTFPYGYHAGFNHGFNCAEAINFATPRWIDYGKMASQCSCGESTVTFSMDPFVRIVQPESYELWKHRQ
LMNA splice mod: qHTS Assay for Modulators of Lamin A Splicing; HeLa LMNA splicing GFP/RFP minigene ratio, 48 h; Potency, µM (doses to about 46.1 µM), for the others: at the highest dose ratio change, negative = inhibition, most hits filed as inhibitors; hit rate 0.01% among 200,000; active means well fitted inhibition curve with a large enough effect in the signal ratio, with a control signal flat, not every such curve was filed as active; inconclusive means small, poorly fitted or top-dose-only effect, or effect the other way, or a change in a side signal; the % refers to the signal ratio; further: potency means the concentration at half of the fitted maximal effect; on the % scale 0 is the no-effect control and ±100 the full control effect
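Read-out is the ratio of GFP to DsRed2 object intensity, acquired by 488 nm laser-scanning cytometry on HeLa lamin A-EGFP minigene reporter cells. Compound incubation 48 hrs at 37 °C in Opti-MEM with 2% FBS; DMSO 0.5% final.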
ALDH1A1 block: qHTS Assay for Inhibitors of Aldehyde Dehydrogenase 1 (ALDH1A1). Purified ALDH1A1, NADH fluorescence, propionaldehyde substrate. Aldehyde dehydrogenase 1A1 (Homo sapiens), P00352. Potency, µM (top dose mostly 75.3 µM), for inactives: top-dose activity, negative = inhibition, actives largely listed as inhibitors. hit rate 7.3% among 220,000. AID 1030, 2008; active means well fitted inhibition curve with a large enough effect, not every such curve was filed as active; inconclusive means small, poorly fitted or top-dose-only effect, or another doubt; inactive means no such curve, though single readings can be large or run the other way;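 further: potency means the concentration at half of the fitted maximal effect; plate controls were no enzyme wells and a reference inhibitor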
Sfp inh: qHTS Assay for Inhibitors of Bacillus subtilis Sfp phosphopantetheinyl transferase (PPTase); 4'-phosphopantetheinyl transferase ffp (Bacillus subtilis), Q9F4F7; Biochemical Sfp PPTase activity, qHTS; Potency, µM, inactives show largest response in the series, negative = inhibition, hits mostly inhibitors; hit rate 3.5% among 310,000;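 further: the enzyme is Sfp with the accession as filed and its product quenches rhodamine fluorescence; potency means the concentration at half of the fitted maximal effect; 0% = enzyme reaction without inhibitor and -100% = no enzyme wells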
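Fluorescence-quenching assay: 15 nM Sfp-PPTase preincubated 15 min at room temperature with compound, then 5 uM rhodamine-CoA and 12.5 uM BHQ-2-labelled YbbR peptide added. Fluorescence (ex 525/em 598 nm) read at start and after 30 min; difference gives rate.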
miR-21 act: qHTS Assay for Modulators of miRNAs and/orActivators of miR-21 | HeLa miR-21 FLuc reporter, luciferase, 48 h | Potency, µM (top dose mostly 38.3 µM), without a hit: at the highest dose activity change, positive = activation, actives largely listed as activators | 340,000 tested, under 10 active;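 further: % of control where 0% means no effect; miR-21 action dims this reporter so a rising signal means less miR-21 action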
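Luminescence from a firefly luciferase reporter carrying a miR-21 binding site downstream, stably expressed under a CMV promoter in HeLa cells that make miR-21 endogenously, reports miRNA modulation after 48 h compound exposure up to approximately 40uM final.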
G9a inh: qHTS Assay for Inhibitors of Histone Lysine Methyltransferase G9a | Histone-lysine N-methyltransferase EHMT2 (Homo sapiens), Q96KQ7 | G9a H3K9 monomethylation, AlphaScreen, 2 h | Potency, µM (top dose mostly 102 µM), for the others: at the highest dose activity, negative = inhibition, most hits filed as inhibitors | hit rate 8.8% among 350,000; further: potency means the concentration at half of the fitted maximal effect; on the % scale 0 is the no-effect control and ±100 the full control effect; nearly all actives have a fitted effect of over 75% in size
Target sequence (Q96KQ7 913-1193 limits assumed): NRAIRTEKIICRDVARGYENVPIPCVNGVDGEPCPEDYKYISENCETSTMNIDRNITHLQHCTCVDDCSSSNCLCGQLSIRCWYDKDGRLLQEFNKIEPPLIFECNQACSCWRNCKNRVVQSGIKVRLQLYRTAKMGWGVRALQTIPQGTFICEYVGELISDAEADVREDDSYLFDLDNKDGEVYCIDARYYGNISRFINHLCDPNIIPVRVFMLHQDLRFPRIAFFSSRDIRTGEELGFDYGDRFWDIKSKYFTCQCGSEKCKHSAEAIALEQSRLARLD
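Methyltransferase reactions run at room temperature for 2 h (20 nM enzyme, 500 nM biotin-H3K9 peptide, 20 uM SAM) after a 15 min compound preincubation; product detected by AlphaScreen beads and anti-H3K9me1 antibody.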
Starred values were filed as active, the others as inactive; [ ] = another dose, or the depositor's remark. This is a sample that favours compounds with a hit; in the whole collection about 13% have one here. Unless noted, the call rests on the fitted dose curve; in most records, active means well fitted curve in the direction sought with a large enough effect; inconclusive means small, poorly fitted or top-dose-only effect, or another doubt; inactive means no such curve, though single readings can be large; an effect the other way counts as inactive or inconclusive.

`O=C(NNC(=O)c1sc2cccc(Cl)c2c1Cl)NC1CCCCC1` gave KDM4E inh -16.7%, LMNA splice mod 8.2%, ALDH1A1 block 3.55µM*, Sfp inh -12.5%, miR-21 act -6.5% and G9a inh 20.6%[12.7 µM].
O=S(=O)(Nc1cc2nc3ccccc3nc2n1Cc1ccccc1)c1ccc(Cl)cc1 was read as KDM4E inh inconclusive, LMNA splice mod inconclusive, ALDH1A1 block inconclusive, Sfp inh 56.2µM*, miR-21 act inconclusive and G9a inh 14.5%[59 µM].
For CCCc1cc(=O)oc2c(CN3CCOCC3)c(O)ccc12 the results were KDM4E inh inconclusive, LMNA splice mod 4.0%, ALDH1A1 block inconclusive, Sfp inh 3.7%, miR-21 act -4.3% and G9a inh 21.3%[59 µM].
`COc1ccc(-c2cc(C(F)(F)F)c(C#N)c(SCC(=O)Nc3ccc(C)cc3)n2)cc1` gave KDM4E inh inconclusive, LMNA splice mod 1.6%, ALDH1A1 block -0.4%, Sfp inh -9.4%, miR-21 act -6.6% and G9a inh inconclusive.
For CC(C)(C)c1ccc(/C=C2\CCn3c2nc2cc(C(=O)O)ccc2c3=O)cc1 the results were Sfp inh -7.4%, miR-21 act -8.5% and G9a inh -20.6%.
Cc1cc(-c2nnc3n2N=C(c2ccccc2)CS3)n[nH]1 was read as KDM4E inh 10.3%, ALDH1A1 block 7.9%, Sfp inh -18.1%, miR-21 act -11.0% and G9a inh 44.7µM*.
For CCOC(=O)CSc1n[nH]c(NC(=O)NC(C)C)n1 the results were KDM4E inh 5.0%, ALDH1A1 block 6.1%, Sfp inh 5.1% and miR-21 act 2.8%.
For OCCN1CCN(c2ncnc3sc4c(c23)CCCC4)CC1 the results were Sfp inh inconclusive, miR-21 act -15.8% and G9a inh 48.6%.
`CCC1CCc2[nH]nc(C(=O)O)c2C1` (stereo not given) gave KDM4E inh 5.2%, LMNA splice mod 10.0%, ALDH1A1 block 4.8%, Sfp inh -14.5%, miR-21 act -1.0% and G9a inh 25.1µM*.
`Cc1ccc(-n2ncc3c2CCCC3NC(=O)c2csnn2)cc1C` (stereo not given) gave Sfp inh 3.8%, miR-21 act -5.4% and G9a inh -22.9%.
O=C(NC1CCSc2ccccc21)c1ccccc1F (stereo not given) was read as Sfp inh -0.9% and miR-21 act -29.1%.
For COC(=O)c1[nH]c2ccc(C)cc2c1NC(=O)Nc1ccc(OC)cc1 the results were KDM4E inh inconclusive, LMNA splice mod -7.4%, ALDH1A1 block 7.3%, Sfp inh -26.1%, miR-21 act -31.7% and G9a inh 44.7µM*.
Screening COc1cc2c(cc1OC)C(COc1ccccc1OC)N(C(=O)c1ccc(S(=O)(=O)N3CCCC3)cc1)CC2 (stereo not given) returned LMNA splice mod 12.3%[46 µM], miR-21 act 8.2% and G9a inh -18.6%[59 µM].
`O=C(CSc1nnc(-c2ccccn2)o1)Nc1ccccc1C(F)(F)F` gave Sfp inh -9.5%, miR-21 act -55.9% and G9a inh 70.8µM*.
Cc1ccc(NC(=O)C2CCN(C(=O)c3ccco3)CC2)cc1C was read as Sfp inh 9.8%, miR-21 act -6.0% and G9a inh 16.8%.
`Cn1c(=O)c2[nH]c(N=NNc3ccccc3F)nc2n(C)c1=O` gave KDM4E inh inconclusive, Sfp inh 25.1µM*, miR-21 act 3.8% and G9a inh 1.78µM*.
CC(OC(=O)Cn1cnc2c1c(=O)n(C)c(=O)n2C)C(=O)NC(C)c1ccc(Cl)cc1Cl (stereo not given) was read as G9a inh -3.5%.
N#CC(c1ccc(Cl)nn1)c1ccccc1Cl (stereo not given) was read as KDM4E inh -1.9%, LMNA splice mod -7.4%, ALDH1A1 block 3.98µM*, Sfp inh -7.7%, miR-21 act 0.5% and G9a inh 4.2%.
For Cc1nc(NS(=O)(=O)c2ccccc2)sc1NC(=O)Nc1ccc(Cl)cc1 the results were KDM4E inh inconclusive, Sfp inh 79.4µM*, miR-21 act 0.1% and G9a inh -26.4%[12.7 µM].
For COc1cc(C)c(C(C)C)cc1S(=O)(=O)N1CCN(C)CC1 the results were KDM4E inh -3.0%, LMNA splice mod 10.9%, ALDH1A1 block 14.1µM*, Sfp inh 12.6%, miR-21 act -5.3% and G9a inh 10.4%[59 µM].
Screening Cc1ccc(OCCn2ccnc2)c(C)c1 returned Sfp inh 8.6%, miR-21 act -2.4% and G9a inh 70.8µM*.
For Cc1ccsc1/C=C1/SC(N2CC(C)OC(C)C2)=NC1=O (stereo not given) the results were KDM4E inh 1.5%, LMNA splice mod -1.6%, ALDH1A1 block 11.2µM*, Sfp inh 56.2µM*, miR-21 act -13.7% and G9a inh 44.7µM*.
Screening Cc1ccc(OCC(=O)c2cc(C)n(CC(F)(F)F)c2C)c([N+](=O)[O-])n1 returned KDM4E inh -5.9%, LMNA splice mod inconclusive, ALDH1A1 block 20µM*, Sfp inh 7.6%, miR-21 act 9.8% and G9a inh inconclusive.
Cc1cc(=O)oc2cc(OCCCC[n+]3ccccc3)ccc12 was read as KDM4E inh inconclusive, ALDH1A1 block inconclusive, Sfp inh 6.5% and miR-21 act -1.7%.
`O=C(c1cccs1)N1CCC(c2nc3c(nnn3Cc3c(Cl)cccc3Cl)c(=O)[nH]2)CC1` gave Sfp inh -7.8%, miR-21 act -0.9% and G9a inh 9.1%.

Screening results as filed in PubChem BioAssay.
